These results are taken from PubChem BioAssay AID2315 (National Center for Advancing Translational Sciences (NCATS), 2010).

Structures are written as SMILES. About 27,000 (9.3%) of roughly 290,000 compounds were called active. What follows is part of a selection rich in actives, with near analogues and random picks from the rest. A number with no mark means an inactive call. Rule as the data show it: active = inhibition mostly above about 28% (no sharp cut-off); inactive = mostly below about 43%.

The nature of the test: A qHTS for Small Molecule Inhibitors of Shiga Toxin. Also: 0% is about no effect. Conditions: Vero cells, Shiga toxin protein synthesis inhibition reporter; at 38.7 µM, active compounds read high.
On to `O=C(c1ccccc1)N1CCN(C(=O)N2CCCCC2)CC1`, for which the inhibition was -25.1%.

With `O=C(Oc1ccc([N+](=O)[O-])cc1)c1ccc2ccccc2n1`, the inhibition was -35.6% (active).

With `COc1cccc(NC(=O)C(=O)c2cn(CC(=O)N3CCOCC3)c3ccccc23)c1`, the inhibition was 92.3% (active).

On to `CCCOC(=O)Cc1c(O)c2ccccc2[nH]c1=O`, for which the inhibition is 2.32%.

As for `Cn1c(=O)oc2cc(S(=O)(=O)NCCC(=O)NCc3ccccc3Cl)ccc21`, the inhibition is -2.59%.

In the case of `Cc1ccc(-n2c(C)cc(/C=C(\C#N)C(=O)NCC3CCCO3)c2C)cc1` (configuration not stated), the inhibition is 108% (active).

As for `CN1CCN(S(=O)(=O)c2ccc(NC(=O)c3ccco3)cc2)CC1`, the inhibition is 47.4%.

In the case of `O=C(CN1CCN(c2ccc(Cl)cc2)CC1)N1CCCC1`, the inhibition was -2.98%.

Turning to `COc1cccc(N(CC(=O)Nc2cccc(N(C)S(C)(=O)=O)c2)S(C)(=O)=O)c1`, the inhibition is -9.96%.

For `O=C(Oc1ccc(F)cc1)N1CCOCC1`, the inhibition is -2.55%.

Turning to `Cc1cccc(-n2nc3c(c2NC(=O)c2cc4ccccc4o2)CS(=O)(=O)C3)c1`, the inhibition was -6.86%.

As to `COc1ccc(C)cc1Nc1n[n+](-c2ccccc2)c(-c2cccc(Cl)c2Cl)s1`, the inhibition is -3.92%.

`CCOc1c(Cl)cc(/C=N/O)cc1OC`: the inhibition is 59.8%.

For `COc1ccc(CCNC(=O)CN(C)S(=O)(=O)c2ccc3nc(C)sc3c2)cc1OC`, the inhibition is 16.5%.

Consider `Cc1onc(-c2ccccc2Cl)c1C(=O)NCCn1ccc2ccccc21`, for which the inhibition is -2.64%.

As to `COc1ccc(C)cc1S(=O)(=O)N1CCN(S(=O)(=O)c2cc(C(=O)O)ccc2C)CC1`, the inhibition was -1.74%.

On to `COC(=O)c1ccc(C(=O)NC2CC(C)(C)Cc3c2cnn3-c2ccc(F)cc2)nc1` (configuration not stated), for which the inhibition is 19.8%.

Take `Cc1ccc(NC(=O)Nc2ccc3oc(C)nc3c2)cc1`: the inhibition is 144% (active).

On to `Cc1cc(NC(=O)CCC(=O)N(CC(=O)NC2CCCC2)c2ccc(F)cc2)no1`, for which the inhibition is 29.9%.

Take `O=C(Nc1ccncc1)c1ccc(Cl)c([N+](=O)[O-])c1`: the inhibition is -0.478%.

For the compound `CCCn1nnnc1NCc1ccc(OC)cc1`, the inhibition is -12.1%.

In the case of `COc1cccc(NC(=O)CCc2nnc3ccc(N4CCC(C)CC4)nn23)c1`, the inhibition is 2.02%.

For the compound `COc1ccc(S(=O)(=O)NCC(=O)NC2CC2)cc1OC`, the inhibition was -5.35%.

As to `CN(C)C(=O)c1ccc(NC(=O)c2ccccc2-c2ccccc2)cc1`, the inhibition is -11.5%.

Turning to `Cc1ccc2nc(-c3ccncc3)cc(C(=O)Nc3ccc4c(c3)OCCO4)c2c1`, the inhibition was 9.13%.

For `CN1CCN(C(=O)c2ccccc2NC(=O)COc2ccccc2Cl)CC1`, the inhibition is 30.2% (active).

As to `Nc1ccn(C2CC(O)C(CO)O2)c(=O)n1` (configuration not stated), the inhibition is -2.7%.

Regarding `S=C(NCCc1ccccc1)NCC1CCCO1` (configuration not stated), the inhibition is 0% (active).

On to `CC(C)[C@H](NC(=O)N1CCn2c1nc1ccccc12)C(=O)NCc1ccc2c(c1)OCO2`, for which the inhibition is 10.7%.

Regarding `Cc1nc(C)c(C(=O)Nc2cccc(C)c2C)o1`, the inhibition was -7.98%.

As for `Nc1nnnn1CC(=O)N/N=C/c1ccc(-c2cccc(Cl)c2)o1`, the inhibition was 14.1%.

Take `O=C(/C=C\NCC(=O)c1ccccc1)c1ccccc1`: the inhibition was 17.6%.

With `CC1CCCCN1C(=S)NCc1ccccc1` (configuration not stated), the inhibition was -6.29%.

On to `COc1ccc(C/C(C)=N/NC(=O)c2ccncc2)cc1`, for which the inhibition was 13.5%.

For the compound `C[C@H](NC(=O)c1nc[nH]c1C(=O)NCC(=O)OC(C)(C)C)c1ccccc1`, the inhibition was -2.69%.

As to `O=C(N/N=C/c1ccccc1O)C1CCCC1`, the inhibition is 21.6%.

For the compound `O=[N+]([O-])c1ccc(O)c(/C=N/Nc2ccccc2[N+](=O)[O-])c1`, the inhibition was 33.7% (active).

As for `C/C(=N/NC(=O)c1ccc(Br)o1)c1ccc(C)o1`, the inhibition is 91.6% (active).

With `CCC(C)N1CC(=O)N2Cc3[nH]c4ccccc4c3C[C@H]2C1=O` (some centres not stated), the inhibition is -5.65%.

Consider `CCCCSc1nnc(-c2ccc(C)cc2)o1`, for which the inhibition was 63.2% (active).

With `Cc1ccccc1NC(=O)CCNS(=O)(=O)c1ccc2[nH]c(=O)oc2c1`, the inhibition is -2.35%.

Turning to `COc1ccc(C(=O)Nc2cc(C)c(NC(=O)c3ccccc3OC)cn2)cc1`, the inhibition is 37%.

For the compound `NC(=O)c1nsc(C(=O)N(CCCN2CCOCC2)C(C(=O)NC2CCCCC2)c2ccc(Cl)cc2)c1N` (configuration not stated), the inhibition is -2.14%.

With `CCN(C(=O)C1CCCN(c2nc(-c3ccc(OC)cc3)no2)C1)c1ccc(OC)cc1` (configuration not stated), the inhibition was 9.76%.

For the compound `CCCCC(CC)C(=O)Nc1ccc(Cl)cn1` (configuration not stated), the inhibition is 6.98%.

Turning to `CCOc1ccc(NC(=S)N2CCC(NC(=O)c3ccccc3)CC2)cc1`, the inhibition is -10.8%.

For the compound `CC(=O)c1cc(-c2ccccc2)n(CC(=O)NC2CCCCC2)c1C`, the inhibition is 26.5%.

As to `CC1C(=O)Nc2ccc(S(=O)(=O)N3CCN(c4ccccc4F)CC3)cc2NC1=O` (configuration not stated), the inhibition is -0.75%.

Regarding `NS(=O)(=O)c1ccc(N=Nc2c(O)[nH]c3ccc(Br)cc23)cc1`, the inhibition is 58.5%.

Regarding `COCCNC(=O)CSc1nc2sccc2c(=O)n1-c1ccccc1`, the inhibition was -4.95%.

On to `COc1ccc(Nc2ncnc3ccc(Br)cc23)c(OC)c1`, for which the inhibition was 57.7% (active).

As to `N#Cc1nc(Cc2ccccc2)oc1NCCc1ccccc1`, the inhibition was 64.7% (active).

With `CCOc1ccccc1N1CCN(C(=O)c2ccc3[nH]c(C)c(C)c3c2)CC1`, the inhibition is -2.3%.

Consider `COc1ccc(NC(=O)CCCC2CCCCC2)c(OC)c1`, for which the inhibition was 72.3% (active).

In the case of `COc1ccccc1-c1cc(C(=O)N2CCCCC2)no1`, the inhibition was 102% (active).

Regarding `Cc1cccc(C(=O)N2CCCN(C(=O)c3cccc(C)c3)CC2)c1`, the inhibition was 19.1%.

In the case of `O=C(COC(=O)/C=C/c1cccs1)NC1CCCCC1`, the inhibition was 10.6%.

Take `O=C(CN1CCN(c2cccc(Cl)c2)CC1)Nc1ccc(S(=O)(=O)N2CCOCC2)cc1`: the inhibition was -9.51%.

For the compound `O=C(c1ccc(-c2ccccc2)cc1)C1CCCN(C(=O)c2cncs2)C1` (configuration not stated), the inhibition was 16.3%.

Turning to `COC(=O)c1ccccc1NC(=O)c1ccc(C#N)cc1`, the inhibition was 8.5%.

With `O=C(O)Cc1ccc(NC(=O)Nc2cccc3ccccc23)cc1`, the inhibition is -1.4%.

Turning to `COc1ccccc1NC(=O)N1CCCC1C(=O)NCc1cccs1` (configuration not stated), the inhibition is -1.36%.
